Screening data (PubChem)
D2 ag-1 = activates the human D2 dopamine receptor; P14416; DiscoveRx PathHunter D2 beta-arrestin, luminescence, 90 min; 100% = 57 uM dopamine signal; activation, % (test concentration not listed); hit rate 0.084% among 360,000; AID 624465; in the data active = activation above about 40%; inconclusive = between about 15% and that limit
Target sequence (P14416 whole entry, looked up): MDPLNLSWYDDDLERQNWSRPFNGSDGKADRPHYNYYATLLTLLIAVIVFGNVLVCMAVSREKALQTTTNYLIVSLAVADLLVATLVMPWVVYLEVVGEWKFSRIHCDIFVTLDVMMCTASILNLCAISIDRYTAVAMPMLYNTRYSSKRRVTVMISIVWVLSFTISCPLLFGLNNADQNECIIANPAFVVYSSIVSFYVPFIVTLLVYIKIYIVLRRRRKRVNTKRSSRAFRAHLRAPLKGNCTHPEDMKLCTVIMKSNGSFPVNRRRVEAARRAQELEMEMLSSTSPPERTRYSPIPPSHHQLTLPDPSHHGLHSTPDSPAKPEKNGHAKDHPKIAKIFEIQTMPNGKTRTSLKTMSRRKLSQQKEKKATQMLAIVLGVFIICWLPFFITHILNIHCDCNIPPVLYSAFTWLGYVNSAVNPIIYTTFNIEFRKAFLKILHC
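DiscoveRx PathHunter D2 beta-arrestin cells (2,100/well) attached overnight, then compound-stimulated 90 min at 37 C in HBSS/10 mM HEPES/0.1% Tween-20 buffer; beta-galactosidase complementation read by luminescence after 1 h at ambient temperature. Dopamine 57 uM final (EC100) as control.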
D2 ag-2 = D2 dopamine receptor (human) agonism. HEK293 T-REx D2 cells, calcium flux agonist mode. P14416. AID 485358. activation, % at 2 µM. hit rate 0.53% among 340,000;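 active = activation over 3 SD above normal in the single-dose calcium agonist read, cut at about 30% in these data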
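Tetracycline-induced HEK293 T-REx cells with force-coupled D2 receptor, plated overnight at 30 C, loaded with no-wash calcium dye. After a 10 s baseline, compound was pin-added and calcium flux read kinetically for 180 s; calcium rises flagged agonists.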
D2 antag = antagonizes the human D2 dopamine receptor; AID 485344; P14416; hit rate 2% among 340,000; inhibition, % at 10 µM; HEK293 TREx D2 cells, calcium flux, dopamine EC80; in the data active = inhibition above about 30%; inactive = below that, where a call was filed
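Calcium flux kinetic readout in an inducible HEK293 TREx D2 line plated overnight at 30 C. After 180 s compound exposure, an EC80 dopamine challenge follows with another 180 s kinetic read to detect antagonism.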
D2 PAM-1 = human D2 receptor positive allosteric modulation; P14416; DiscoveRx D2 beta-arrestin cells, luminescence, 90 min; 100% = 57 uM dopamine signal; potentiation, % (no concentration beside the values); hit rate 0.23% among 360,000; AID 624464; in the data active = potentiation above about 50%; inconclusive = mostly about 30% to 49%
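PathHunter D2 cells, attached overnight at 37 deg C, received compound in DMSO plus dopamine at EC20 (50 nM final) for 90 min at 37 deg C. Beta-arrestin recruitment was read as luminescence after 1 h with detection reagent at ambient temperature.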
D2 PAM-2 = positive allosteric modulators of human D2 dopamine receptor; potentiation, % at 10 µM; AID 485347; HEK293 T-REx D2, calcium flux, EC20 dopamine potentiation; hit rate 0.34% among 340,000;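 active = potentiation over 3 SD above the plate norm, cut at about 30% in these data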
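Tetracycline-induced HEK293 T-REx cells force-coupled to calcium signalling expressed D2; compounds were pin-added after a 10 s baseline, read kinetically 180 s, then an EC20 dopamine challenge followed with a further 180 s calcium read.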
Of the large screens only hits and unclear results are named; the others gave an inactive call. Hits are enriched below; roughly 2.4% of the tested compounds scored in any of these assays.

CC1CCCCC1NC(=O)CSc1nc2ccccc2[nH]1 (stereo not given)	D2 PAM-2 37
COc1cc2nc(CN3CCN(S(=O)(=O)c4ccc(C)c(C)c4)CC3)[nH]c(=O)c2cc1OC	D2 PAM-2 32
Cc1cc(C)c(S(=O)(=O)NCc2csc(-c3ccccc3)n2)c(C)c1	none (no result: D2 ag-1, D2 antag, D2 PAM-1)
CCOC(=O)C1CCCN(C(=O)c2cc(Cl)ccc2Cl)C1 (stereo not given)	D2 antag 31
O=C(NCCc1nc2ccccc2n1Cc1ccc(Cl)cc1Cl)c1ccco1	none (no result: D2 ag-1, D2 antag, D2 PAM-1)
N/C(=N\OC(=O)c1ccccc1F)c1cccc([N+](=O)[O-])c1	D2 ag-1 65.5
CCc1cc(C(=O)N2CCN(S(=O)(=O)c3ccc(Cl)cc3)CC2)sc1C	D2 antag 39
O=C(/C=C/c1ccc(OC(F)F)cc1)OCC(=O)N1CCC(c2ccccc2)=N1	D2 antag 38.6
O=C(c1ccc(-c2ccccc2)cc1)C1CCCN(Cc2ccncc2)C1 (stereo not given)	D2 antag 75
COc1ccc2[nH]cc(C(O)CN3CCN(c4ccccc4F)CC3)c2c1 (stereo not given)	D2 antag 33
O=[N+]([O-])c1cccc(C2Nc3cccc4cccc(c34)N2)c1	D2 ag-1 inconclusive, D2 PAM-1 105
COc1cc(OC)cc(C(=O)NCc2cccnc2)c1	D2 PAM-2 30
CCCOc1ccc(C(=O)NCC(c2cccs2)N(C)C)cc1 (stereo not given)	none
N/C(=N\OC(=O)c1ccc(F)cc1)c1cccc([N+](=O)[O-])c1	D2 ag-1 inconclusive, D2 PAM-1 64.8
COc1ccc(OCc2nnc(SCC(=O)Nc3ccc(C)cc3)o2)cc1	none
Cc1ccc(-c2nc3ccc([N+](=O)[O-])cc3[nH]2)cc1	D2 antag 44.5
COc1cc(CNCc2cc(OC)c(OC)c(OC)c2)cc(OC)c1	D2 antag 30
CN(C)CCn1c2c(c(SCC(=O)Nc3ccc(F)cc3F)nc1=O)CCC2	none (no result: D2 ag-1, D2 antag, D2 PAM-1, D2 PAM-2)
CC(=O)c1ccc(S(=O)(=O)NC2CC(=O)N(c3cccc(F)c3)C2)cc1 (stereo not given)	none
Nc1c(C(=O)Nc2ccc(OC(F)(F)F)cc2)nnn1Cc1ccccc1	none (no result: D2 ag-1, D2 antag, D2 PAM-1)
COc1ccc(C(=O)OCC(=O)c2ccc(C3CCCCC3)cc2)cc1	none
Cc1ccccc1-c1cc(C(=O)N/N=C/c2cccnc2)c2ccccc2n1	D2 antag 33
CCSc1nc2ccccc2n1CC(=O)OC	none
COc1ccc(N2C(=O)C(CC(=O)Nc3ccc(F)cc3)N(Cc3ccc4c(c3)OCO4)C2=O)cc1 (stereo not given)	none (no result: D2 ag-1, D2 antag, D2 PAM-1)
Cc1ccc(CCNC(=O)c2cc3n(n2)CCCN(Cc2ccc(C)cc2)C3=O)cc1	none (no result: D2 ag-1, D2 antag, D2 PAM-1)
Brc1ccc(C=Nc2ccc(Nc3ccccc3)cc2)s1	D2 ag-1 inconclusive, D2 PAM-1 87.4
CCOC(=O)C1(CCc2ccccc2)CCN(C(=O)CN2CCOC2=O)CC1	D2 antag 37
CC(C)NS(=O)(=O)c1ccc(OCC(N)=O)c(Cl)c1	D2 antag 33.6
Fc1ccc(N2CCN(C3=Nc4cccc5cccc3c45)CC2)cc1	none
Cn1nc(-c2ccc(Cl)cc2)c2cc(C(=O)N3CCOCC3)sc21	D2 antag 31
CCOC(=O)CNC(=O)c1cc2c(=O)n3cccc(C)c3nc2n1C	none (no result: D2 ag-1, D2 antag, D2 PAM-1)
O=C1c2ccccc2NC(c2ccccc2)N1NS(=O)(=O)c1ccccc1 (stereo not given)	none
CC1(C(=O)NC2CCN(Cc3ccccc3)CC2)CCN1Cc1ccc2ccccc2c1 (stereo not given)	none (no result: D2 ag-2, D2 antag, D2 PAM-2)
Cc1ccc(OCCCCN2CCCC(C)C2)c([N+](=O)[O-])c1 (stereo not given)	D2 antag 91
Cc1ccccc1Cn1c(=O)n(-c2ccc(Cl)cc2)c(=O)c2c3c(sc21)CCCC3	none (no result: D2 ag-1, D2 antag, D2 PAM-1)
C=CCC(NCc1ccccc1)c1ccc(OC)cc1 (stereo not given)	none
CCOc1cc(C(=O)Nc2ccc([N+](=O)[O-])cn2)cc(OCC)c1OCC	D2 antag 69
Cc1ccsc1/C=N/NC(=O)c1ccc2ccccc2c1	D2 antag 41
Cn1c(Cn2c(=O)sc3ccccc32)nnc1SCC(=O)NCc1ccco1	none
